Test systems include NCI-H23 lung; NCI-H226 lung; NCI-H322M lung; HOP-62 NSCLC; NCI-H460 lung; NCI-H522 lung; A549/ATCC NSCLC; 786-0 renal; COLO 205 colon; DU-145 prostate; K-562 leukemia; MALME-3M melanoma; MDA-MB-231 breast; RXF 393 renal; SF-268 CNS; SF-295 CNS; SF-539 CNS; UACC-257 melanoma; M14 melanoma; HOP-92 NSCLC.
Common to all, as to assay: NCI-60 one-dose screen, 48 h (100 = growth as untreated, 0 = no growth, -100 = all killed)
What all share (conditions): 10 µM unless noted

Consider eight compounds from PubChem BioAssay (NCI).

The panel holds about 83,000 compounds, 20% with a hit somewhere; the sample as a whole holds those more often.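 Results are percent growth after 48 hours of single-concentration exposure. 100 means growth as in untreated cells, lower positive values show inhibition; negative values down to -100 show cell death.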 A number with no mark means an inactive call. The source made the active and inactive calls. How the source made its calls: active means growth percent below 10; inactive means the rest. *1 amine or outer side, *2 acyl side, *3 side chain or, on linkers, in order; H or OH if unused. Where a SMILES comes first, the peptide text is derived from it. Bridges are numbered along the chain shown (N, C = ends). Roman numbers before positions name the chains, in order. [ ]: non-standard residue; d: D form. Actinocin(1to9) = Cc1c2oc3c(C)ccc(C(=O)[*:2])c3nc-2c(C(=O)[*:1])c(N)c1=O; NMeV = CN[CH](C(=O)O)C(C)C; Sar = CNCC(=O)O

Take `C[C@@]1(CO)[C@H](O)CC[C@@]2(C)[C@H]1CC[C@H]1C[C@@H]3C[C@@]12CC[C@@]3(O)COC(=O)CN`: the growth with NCI-H23 lung is 21.5%; in the assay with NCI-H226 lung, 62%; with NCI-H322M lung, 78.1%; with HOP-62 NSCLC, 37.6%; in the assay with NCI-H460 lung, 12%; with NCI-H522 lung it was 49%. For the same compound, the growth with A549/ATCC NSCLC was 3.43% (active); in the assay on 786-0 renal, 14.9%; in the assay with COLO 205 colon it was 47%; in the assay with DU-145 prostate, 9.57% (active); in the assay on K-562 leukemia, 34.2%; in the assay with MALME-3M melanoma, 77.4%. The growth in the assay on MDA-MB-231 breast was 92%; in the assay with RXF 393 renal, 5.23% (active); with SF-268 CNS, 50.5%; in the assay on SF-295 CNS, 8.57% (active); in the assay with SF-539 CNS it was -13.9% (active); in the assay with UACC-257 melanoma, 21%. Besides, the growth in the assay with M14 melanoma is 42.4%.

Turning to `CCC1CCCCN1C(=S)N/N=C(\C)c1ccccn1` (configuration not stated), the growth was 20.8% in the assay on NCI-H23 lung; 7.86% (active) in the assay with NCI-H226 lung; 8.13% (active) with NCI-H322M lung; 10.2% with HOP-62 NSCLC; -38.7% (active) in the assay with NCI-H460 lung; -18.6% (active) in the assay on NCI-H522 lung. The growth is 2.7% (active) with A549/ATCC NSCLC; 11.3% with 786-0 renal; -37.5% (active) in the assay with COLO 205 colon; 20.3% in the assay with DU-145 prostate; 12.3% in the assay with K-562 leukemia; -13.2% (active) in the assay with MALME-3M melanoma. Besides, the growth with MDA-MB-231 breast was 21.5%; in the assay on RXF 393 renal it was 0.202% (active); with SF-268 CNS, 1.82% (active); in the assay with SF-295 CNS it was 13%; with UACC-257 melanoma, 0% (active); in the assay on M14 melanoma it was 0.97% (active).

Turning to `CCN(CC)c1ccc(/C=C\C(=O)c2ccc(NC(C)=O)cc2)cc1`, the growth with NCI-H23 lung was 75.2%; in the assay on NCI-H226 lung, 99.6%; with NCI-H322M lung, 111%; with HOP-62 NSCLC it was 56.2%; in the assay with NCI-H460 lung it was 82.2%; in the assay on HOP-92 NSCLC, 70.9%. The growth is 56.8% in the assay with A549/ATCC NSCLC; 49.4% in the assay with COLO 205 colon; 60.1% with DU-145 prostate; 117% in the assay with MALME-3M melanoma; 65.7% in the assay with MDA-MB-231 breast; 79.4% in the assay on RXF 393 renal. The growth with SF-268 CNS was 83.6%; in the assay on SF-295 CNS, 35.6%; in the assay with SF-539 CNS, 67.3%; in the assay with UACC-257 melanoma, 78.3%.

Turning to `COc1cc(/C=C/c2ccnc3ccccc23)cc(OC)c1OC`, the growth with NCI-H23 lung was 26.5%; in the assay with NCI-H226 lung, 38.3%; with NCI-H322M lung, 65.7%; with HOP-62 NSCLC it was 28.1%; in the assay with NCI-H460 lung it was 22.4%; in the assay on NCI-H522 lung it was 26.8%. Moreover, the growth in the assay on A549/ATCC NSCLC is 37%; in the assay on 786-0 renal, 39.6%; with COLO 205 colon, 22.5%; in the assay with DU-145 prostate, 64.4%; in the assay on K-562 leukemia it was 8.29% (active); in the assay on MALME-3M melanoma, 40.3%. The growth in the assay with MDA-MB-231 breast was 47.1%; with RXF 393 renal it was 22.1%; in the assay with SF-268 CNS, 48.2%; in the assay on SF-295 CNS, 32.4%; with SF-539 CNS it was 46.1%; with UACC-257 melanoma, 58.7%. Further, the growth in the assay with M14 melanoma was 13.3%.

For `CCCCOS(=O)(=O)c1ccccc1`, the growth was 104% with NCI-H23 lung; 97.9% in the assay on NCI-H226 lung; 98% with NCI-H322M lung; 96.9% in the assay with HOP-62 NSCLC; 115% in the assay on NCI-H460 lung; 111% in the assay with NCI-H522 lung. In addition, the growth in the assay with A549/ATCC NSCLC is 116%; in the assay on 786-0 renal it was 101%; with COLO 205 colon, 134%; in the assay on DU-145 prostate, 112%; in the assay on K-562 leukemia it was 106%; with MALME-3M melanoma it was 94.5%. The growth with MDA-MB-231 breast is 106%; in the assay on SF-268 CNS, 105%; in the assay with SF-295 CNS, 120%; in the assay with SF-539 CNS, 102%; in the assay on UACC-257 melanoma, 106%; with M14 melanoma, 112%.

Consider `COc1cc2c(c(OC)c1OC)-c1ccc(NCc3ccccc3)c(=O)cc1[C@@H](NC(C)=O)CC2`, for which the growth in the assay with NCI-H23 lung is 25.9%; in the assay with NCI-H226 lung, -12.4% (active); in the assay on NCI-H322M lung it was 50.1%; in the assay with HOP-62 NSCLC it was 26.9%; with NCI-H460 lung, 4.14% (active); in the assay with NCI-H522 lung it was -10.3% (active). In addition, the growth in the assay with A549/ATCC NSCLC is 14.5%; in the assay on 786-0 renal, 21.9%; in the assay with COLO 205 colon, -82.4% (active); with DU-145 prostate, 1.24% (active); in the assay on K-562 leukemia, 2.48% (active); with MALME-3M melanoma, 40.3%. In addition, the growth with MDA-MB-231 breast was -3.82% (active); in the assay on RXF 393 renal, 51.8%; in the assay with SF-268 CNS it was 25.3%; in the assay on SF-295 CNS it was -36.2% (active); in the assay with SF-539 CNS, 0.134% (active); in the assay on UACC-257 melanoma, 63.4%. For the same compound, the growth with M14 melanoma is 13.6%.

On to `CC1(O)CCCCCC1`, for which the growth was 98.4% with NCI-H23 lung; 99.1% in the assay on NCI-H226 lung; 93.1% in the assay on NCI-H322M lung; 87.7% with HOP-62 NSCLC; 107% in the assay with NCI-H460 lung; 112% in the assay on NCI-H522 lung. Besides, the growth was 103% in the assay with A549/ATCC NSCLC; 95.7% with 786-0 renal; 107% in the assay on COLO 205 colon; 106% with DU-145 prostate; 85.3% in the assay with K-562 leukemia; 117% in the assay on MALME-3M melanoma. Besides, the growth in the assay on MDA-MB-231 breast was 106%; in the assay on RXF 393 renal, 108%; in the assay with SF-268 CNS it was 101%; in the assay with SF-295 CNS, 98.7%; with SF-539 CNS, 102%; in the assay with UACC-257 melanoma it was 101%. In addition, the growth in the assay with M14 melanoma is 96.2%.

With `CCC(C)C1NC(=O)C(NC(=O)c2c3nc4c(C(=O)NC5C(=O)NC(C(C)CC)C(=O)N6CCCC6C(=O)N(C)CC(=O)N(C)C(C(C)C)C(=O)OC5C)ccc(C)c4oc-3c(C)c(=O)c2N)C(C)OC(=O)C(C(C)C)N(C)C(=O)CN(C)C(=O)C2CCCN2C1=O` (configuration not stated) (I: TIP[Sar][NMeV] / II: TIP[Sar][NMeV]; ester I:1-I:C, II:1-II:C; linker I:N-II:N via Actinocin(1to9); configuration not given here), the growth was -51.1% (active) in the assay on NCI-H23 lung; -16% (active) with NCI-H226 lung; -2.5% (active) in the assay on NCI-H322M lung; -43.6% (active) with HOP-62 NSCLC; -19.6% (active) in the assay on NCI-H460 lung; -45.5% (active) in the assay on NCI-H522 lung. Besides, the growth with A549/ATCC NSCLC is -15.2% (active); in the assay on 786-0 renal, -20.8% (active); in the assay with COLO 205 colon it was -67.6% (active); in the assay with DU-145 prostate, 15.5%; in the assay on K-562 leukemia, 1.13% (active); with MALME-3M melanoma, -74.1% (active). The growth in the assay on MDA-MB-231 breast is -12.7% (active); with RXF 393 renal, 1.32% (active); in the assay on SF-268 CNS, -11.7% (active); in the assay with SF-295 CNS, -11.3% (active); in the assay on SF-539 CNS, -36.9% (active); in the assay on UACC-257 melanoma, -8.32% (active). For the same compound, in the assay on M14 melanoma, the growth is -95.6% (active).
